An excerpt weighted towards active compounds, which were near 1.1% of everything screened.
BAP1 block – inhibitors of human BAP1 deubiquitinase. calls only at 20 µM. Q92560. 0.48% of 72,000 active. recombinant BAP1, Ub-AMC hydrolysis fluorescence kinetic; stronger effect = lower value. AID 436;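 active = activity remaining at or below 50% of control, provided the compound also passes the data quality filters; inactive = the rest, including low values that fail the filters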
Target sequence (Q92560 whole entry, looked up): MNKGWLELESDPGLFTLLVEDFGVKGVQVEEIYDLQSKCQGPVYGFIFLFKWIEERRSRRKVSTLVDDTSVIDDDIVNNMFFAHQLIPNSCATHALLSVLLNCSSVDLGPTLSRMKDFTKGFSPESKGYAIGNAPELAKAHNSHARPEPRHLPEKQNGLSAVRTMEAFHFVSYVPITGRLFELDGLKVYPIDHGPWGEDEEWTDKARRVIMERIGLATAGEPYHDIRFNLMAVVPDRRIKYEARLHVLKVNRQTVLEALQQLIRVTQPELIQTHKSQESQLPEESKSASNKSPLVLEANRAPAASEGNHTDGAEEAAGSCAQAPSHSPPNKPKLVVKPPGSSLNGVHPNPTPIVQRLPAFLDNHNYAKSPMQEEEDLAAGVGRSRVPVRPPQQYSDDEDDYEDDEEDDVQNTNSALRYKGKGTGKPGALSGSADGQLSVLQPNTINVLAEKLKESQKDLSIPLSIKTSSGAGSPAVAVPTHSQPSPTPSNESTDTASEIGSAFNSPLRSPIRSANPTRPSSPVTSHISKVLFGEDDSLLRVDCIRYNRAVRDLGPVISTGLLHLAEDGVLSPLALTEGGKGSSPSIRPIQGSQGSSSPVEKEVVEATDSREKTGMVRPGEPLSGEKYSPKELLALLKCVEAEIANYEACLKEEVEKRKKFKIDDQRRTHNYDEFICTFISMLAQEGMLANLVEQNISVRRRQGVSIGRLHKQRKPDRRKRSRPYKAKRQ
FXIa inh mix – blocks human factor XIa in pooled compound mixtures. purified FXIa, fluorogenic substrate. inhibition, % at 5 µM. 0.19% of 62,000 active;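 also: each value is inhibition by a whole ten-compound pool holding the compound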
Cathepsin G inh – cathepsin G (human) inhibition; purified enzyme, AMC-tetrapeptide fluorescence, pooled mixtures; inhibition, % at 5 µM (by protocol); 0.2% of 62,000 active;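 active = inhibition above 20% in each of the two mixture wells holding the compound; inactive = inhibition of 20% or less in either well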
HePTP inhibitor – blocks human HePTP tyrosine phosphatase; recombinant HePTP phosphatase activity, OD absorbance; inhibition, % at 20 µM; P35236; 0.64% of 110,000 active; in the data active = inhibition above about 50%
FXIIa inh mix – factor XIIa (human) inhibition, mixture screen; P00748; purified FXIIa, fluorogenic substrate, pooled mixtures; inhibition, % at 5 µM; 0.2% of 62,000 active
C1s block – blocks human complement C1s protease activity | P09871 | purified C1s, fluorogenic AMC substrate, pooled mixtures | mean inhibition % of two 10-compound mixtures (stronger effect = higher value), % at 5 µM (by protocol) | 0.16% of 62,000 active;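 active = inhibition above 20% in each of the two 10-compound mixture wells holding the compound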
Hits are given with their value; n = inactive; x = not tested or not shown; ! = not confirmed by another sample. Rule as the data show it, unless noted: active = inhibition above about 20% (passing the limit was not always enough); inactive = the rest.

SMILES | BAP1 block | FXIa inh mix | Cathepsin G inh | HePTP inhibitor | FXIIa inh mix | C1s block
C=C(Br)Cn1c(CCC)nc2ccccc21 | n | n | n | 102! | n | n
O=C(/C=C/c1ccco1)Nc1ccccc1NC(=O)/C=C/c1ccco1 | x | x | x | n | x | x
CC(C)CC(=O)NC(NC(=O)CC(C)C)c1cccc([N+](=O)[O-])c1 | x | x | x | 56 | x | x
CCOC(=O)C1=C(C)N=c2s/c(=C\c3ccc(NC(C)=O)cc3)c(=O)n2C1c1ccc(OC)cc1 (stereo not drawn) | x | x | x | n | x | x
NS(=O)(=O)c1cccc(NC(=O)COc2ccc(Br)cc2)c1 | x | x | x | n | x | x
O=C(O)CN1C(=O)/C(=N/N2C(=O)CSC2=S)c2ccccc21 | x | x | x | 63 | x | x
COc1ccccc1N(CC(=O)NC(C)(C)C)S(=O)(=O)c1ccccc1 | x | x | x | 106 | x | x
Cc1ccc(OCC(=O)Nc2ccc(-c3nc4ncccc4o3)cc2)c(C)c1 | x | n | n | 104.0! | n | n
Cc1cc(C)n(CCc2nc3c4ccccc4nc(SCc4ccc(C#N)cc4)n3n2)n1 | n | n | n | n | 25.6 | n
NC(=O)c1ccccc1NC(=O)N1CCOCC1 | x | x | x | n | x | x
O=C(O)c1ccc2c(c1)C1C=CCC1C(c1ccc([N+](=O)[O-])cc1)N2 (stereo not drawn) | x | x | x | 102.2 | x | x
O=C(COc1ccc2c3c(c(=O)oc2c1)CCCC3)c1ccc(F)cc1 | x | x | x | n | x | x
Cc1ccc(N=C2NC(=O)/C(=C/c3ccc(O)c([N+](=O)[O-])c3)S2)cc1Cl | x | x | x | 102 | x | x
Cc1cc(OCC(=O)Nc2ccc3oc(-c4ccncc4)nc3c2)ccc1Cl | n | n | n | n | n | n
O=c1c2c(nc3cc(-c4cccs4)[nH]n13)CCS2 | x | x | x | n | x | x
CCOC(=O)C1CCN(CC(O)COc2ccc(C(=O)CC)cc2)CC1 (stereo not drawn) | n | n | n | n | n | n
Cc1ccc(C)n1-c1ccc(CC(=O)O)cc1 | x | x | x | 102 | x | x
CC1CCc2c(sc(NC(=O)c3cccc(Br)c3)c2C(N)=O)C1 (stereo not drawn) | x | x | x | n | x | x
C=C(C)CNC(=S)Nc1ccccn1 | x | x | x | 103.0 | x | x
COc1cccc(N2C(=O)N(c3ccccc3Cl)C3CS(=O)(=O)CC32)c1 (stereo not drawn) | n | n | n | n | n | 23
CCOC(=O)C1=C(O)/C(=C\c2ccc(Cl)cc2Cl)N=C1C | x | x | x | n | x | x
Cc1ccc(S(=O)(=O)n2nc(OC(=O)c3c(-c4ccccc4Cl)noc3C)cc2N)cc1 | n | n | n | n | n | n
O=C(Cc1ccccc1)NC(NC(=O)Cc1ccccc1)c1cccc([N+](=O)[O-])c1 | x | x | x | n | x | x
CCC(C(=O)Nc1ccc(OC)cc1OC)c1ccccc1 (stereo not drawn) | x | x | x | 104 | x | x
CCOC(=O)C(C(C)=O)C1=C(c2ccc([N+](=O)[O-])cc2)C(=O)c2ccccc2C1=O (stereo not drawn) | x | x | x | n | x | x
SMILES | BAP1 block | FXIa inh mix | Cathepsin G inh | HePTP inhibitor | FXIIa inh mix | C1s block
O=C(Oc1ccccc1)c1ccc(COC(=O)c2cnccn2)cc1 | n | n | n | n | n | n
COc1ccc2c(c1)CCc1c(C(=O)NCc3ccco3)noc1-2 | n | n | 56 | n | n | n
COc1cccc2c1NC(C(=O)O)C1CC=CC21 (stereo not drawn) | x | n | n | x | n | n
Cc1ccccc1N(C=O)C(=O)C1C(C)C2C=CC1C21CC1 (stereo not drawn) | x | x | x | 104.7 | x | x
CCOC(=O)c1ccc(N2NC(=O)/C(=C/c3cc(OC)c(OC)cc3Br)C2=O)cc1 | x | x | x | n | x | x
COc1ccc(N2C(=O)C3CCCN3C2c2ccccc2)cc1Cl (stereo not drawn) | n | n | n | n | n | n
Cc1cc([N+](=O)[O-])c2[nH]c(C(=O)N/N=C/c3ccccn3)c(-c3ccccc3)c2c1 | x | x | x | n | x | x
CC(C)c1ccc(/C=C/C(=O)Nc2ccc(C(N)=O)cc2)cc1 | x | x | x | 103.6 | x | x
Cc1ccc2c(c1)c(N=Nc1nnc3c(n1)[nH]c1ccccc13)c(O)n2C | x | x | x | 87 | x | x
O=c1c2c(nc3cc(-c4ccc(Cl)cc4)[nH]n13)CCS2 | x | x | x | 96 | x | x
O=C1NC(=S)N(c2ccccc2)C(=O)/C1=C/c1cc(Cl)c(O)c(Cl)c1 | x | x | x | n | x | x
O=C(CN(CCc1ccccc1)S(=O)(=O)c1ccc(Cl)cc1)NCc1ccccn1 | x | x | x | n | x | x
O=c1cc(-c2cc(O)c3c(O)c4ccccc4c(O)c3c2O)c(=O)c2c(=O)c3ccccc3c(=O)c1=2 | x | x | x | 84 | x | x
O=C1NC(=S)S/C1=C/c1ccc(O)c(Br)c1 | x | x | x | 103.6 | x | x
O=C(O)c1ccc(-n2c(O)c(/C=C3\C=Nc4ccccc43)sc2=S)cc1 | x | x | x | 57.4 | x | x
COc1ccc(N2C(=O)NC(=O)/C(=C/c3ccc(-c4ccc([N+](=O)[O-])cc4)o3)C2=O)cc1 | x | x | x | n | x | x
N=C1S/C(=C\c2ccc(-c3cccc(C(=O)O)c3)o2)C(=O)N1c1ccc2c(c1)OCO2 | x | x | x | 103 | x | x
Cc1ccc(-c2nc3cc(Cl)ccc3o2)cc1NC(=O)C(Cl)(Cl)Cl | x | x | x | 53 | x | x
O=C(NC(NC(=O)c1ccccc1)c1cccc([N+](=O)[O-])c1)c1ccccc1 | x | x | x | 104 | x | x
Nc1nc(Cn2nnc(-c3ccccc3Cl)n2)nc(N2CCOCC2)n1 | n | n | n | n | 21 | n
COc1ccc(S(=O)(=O)N2CCN(Cc3ccccc3)CC2)cc1 | n | n | n | n | n | n
CC1=NN(c2ccc(C(=O)O)cc2)C(=O)/C1=C\c1ccc(-c2cccc(C(=O)O)c2)o1 | x | x | x | 101 | x | x
CC(=O)Oc1oc(-c2ccccc2)nc1/C=N/c1ccccn1 | n | x | x | x | x | x
COc1ccc(N2C(=O)/C(=C\c3cccc(OC)c3O)SC2=S)cc1 | x | x | x | n | x | x
COC(=O)c1ccc2c(c1)C1C=CCC1C(c1ccc([N+](=O)[O-])cc1)N2 (stereo not drawn) | x | x | x | n | x | x
SMILES | BAP1 block | FXIa inh mix | Cathepsin G inh | HePTP inhibitor | FXIIa inh mix | C1s block
COc1ccc(S(=O)(=O)n2nc(OC(=O)c3ccccc3)cc2N)cc1 | n | 28 | 35 | n | n | n
O=C(O)CN1C(=O)/C(=C2\SC(=S)NC2=O)c2ccccc21 | x | x | x | n | x | x
CCOC(=O)Nc1sc2c(c1C(N)=O)CCC(C)C2 (stereo not drawn) | x | x | x | 102.7 | x | x
CCOc1ccc(/C=C2\SC(=S)N(CCC(=O)Nc3cccnc3)C2=O)cc1 | x | x | x | n | x | x
COc1ccc2c(c1)CCCN2C(N)=O | x | n | n | n | n | n
O=C(O)c1cccc2c1NC(c1ccc(Cl)cc1)C1CC=CC21 (stereo not drawn) | x | x | x | 104.3 | x | x
O=S(=O)(Nc1ccccn1)c1cc(Cl)c(Cl)cc1Cl | x | x | x | n | x | x
Cc1ccc(C(C)C)c(OCC(=O)Nc2cccnc2)c1 | x | x | x | n | x | x
CCSc1nnc(NC(=O)/C=C/c2ccc(F)cc2)s1 | x | x | x | n | x | x
C=CCc1cccc2cc(C(=O)Nc3ccc(S(=O)(=O)Nc4nnc(CC)s4)cc3)c(=O)oc12 | x | x | x | 103 | x | x
C=CCc1cccc2cc(C(=O)Nc3cccc(C(=O)O)c3)c(=O)oc12 | x | x | x | 90 | x | x
